Bioassay records: PubChem BioAssay, several laboratories
HIV Env fusion: inhibitors of HIV Env-mediated cell fusion; HeLa-JRFL Env/CEM21 cell fusion, luciferase; inhibition, % at 12.3 µM; 360,000 tested, 1.1% active; AID 651610;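 active = mean replicate inhibition score of at least 50 and every replicate individually at or above 50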;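 also: 0% = plate neutral controls and 100% = maraviroc near 300 nM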
FXN GAA850 act: activators of GAA850 frataxin (FXN) promoter; activation, % at 6 µM; HEK293 lucGAA850 FXN promoter luciferase reporter, 24 h; percent of 10 µM SAHA response; 360,000 tested, 0.56% active; AID 540364;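 active = activation above the average of all compounds screened plus 3 SD, cutoff fixed separately per campaign, cut at about 7.5% in these data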;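 also: 0% = DMSO wells and 100% = 10 µM SAHA wells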
F508del corr: correctors of CFTR F508del function in bronchial epithelial cells; CFBE cells, YFP halide quenching; stimulated with forskolin plus potentiator P3; % fluorescence drop versus neutral controls; activity (quench increase), % at 7.58 µM; 350,000 tested, 0.36% active; AID 720511;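 active = mean added fluorescence quench of at least 8% versus neutral control, with both replicates also reaching 8%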;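 also: cells transiently co-express mutant CFTR-F508del with the halide-sensitive YFP; corrector assay measuring rescue of mutant channel to the surface after 24 h compound exposure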
PAX8 reporter: PAX8 transcriptional activity inhibition; RMG-I TPO-luciferase reporter, SteadyGlo, 24 h; inhibition, % at 12.6 µM; 360,000 tested, 1.2% active; AID 652154;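 active = mean replicate inhibition at least 60% with every replicate also reaching 60%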;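 also: luciferase light reporting Pax8 driven TPO promoter activity; plate controls were median of neutral control wells for no effect and mitoxantrone controls for full effect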
EWS-Fli inh: blocks EWS/Fli oncoprotein-driven transcription; 350,000 tested, 0.67% active; inhibition, % at 12.6 µM; A673 NR0B1-luciferase reporter, viability-normalised;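 active = mean inhibition of at least 50% after viability correction, with every replicate also passing that limit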;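 also: firefly luciferase signal divided by Alamar Blue viability fluorescence both relative to DMSO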
* = called active by the depositor; . = not tested or not shown; [ ] = remark or other dose. An excerpt weighted towards active compounds, which were near 2.5% of everything screened.

SMILES	HIV Env fusion	FXN GAA850 act	F508del corr	PAX8 reporter	EWS-Fli inh
O=C(CCNS(=O)(=O)c1ccccc1)N1CCCCCCC1	66*	0	3	-30	-22
O=C(NCc1ccccc1)C(c1ccc(-c2ccccc2)cc1)n1c(=O)c(-c2cc3ccccc3[nH]2)nc2ccccc21 (centres undefined)	-2	.	10*	-6	-42
CC(C)NC(=O)N(C)C[C@H]1OCCCC[C@H](C)Oc2ccc(NS(=O)(=O)c3ccccc3)cc2C(=O)N([C@@H](C)CO)C[C@H]1C	-47[16.7 µM]	.	1	-16	1
O=C(CN1CCN(Cc2ccc(Cl)cc2)C1=O)NCCCN1CCN(c2ccc(F)cc2)CC1	68*	-5	.	.	.
C[C@H](CO)N1C[C@H](C)[C@H](CN(C)Cc2ccc3c(c2)OCO3)Oc2ccc(NC(=O)Nc3ccc(C(F)(F)F)cc3)cc2CC1=O	43[16.7 µM]	.	0	7	15
COc1ccc(-n2ncc(Cl)c(Cl)c2=O)cc1	-198	-15	-1	105*	55*
C[C@H](CO)N1C[C@H](C)[C@@H](CN(C)C(=O)Nc2ccc(F)cc2)Oc2c(NS(=O)(=O)c3cccs3)cccc2C1=O	8[16.7 µM]	.	-2	-5	-7
O=C1[C@H](Cc2ccccc2)NCCCC[C@@H](c2ccc(Cl)cc2)N1Cc1ccccc1	19	-1	3	15	6
COc1ccc2c3c([nH]c2c1)[C@H](CO)N(C(=O)Nc1ccc(F)cc1)CC31CCN(CC2CC2)CC1	21[16.7 µM]	.	-1	.	1
Cn1nnnc1N=N/C(=N/Nc1ccccc1)c1ccccc1	27	-11	13*	48	-11
COc1cc(/C=N/NC(=O)c2ccc(CN3C(=O)c4cccc5cccc3c45)cc2)cc(OC)c1O	4	7	-14	98*	5
COc1cc(/C=N/NC(=O)C23CC4CC(CC(C4)C2)C3)cc(Br)c1O	-62	-2	.	67*	3
CCNC(=O)C[C@H]1CC[C@@H]2[C@@H](COc3ccc(NC(=O)Cc4cccs4)cc3C(=O)N2C)O1	65*[16.7 µM]	.	0	-5	2
Cc1noc(C)c1S(=O)(=O)Nc1ccc2c(c1)C(=O)N([C@H](C)CO)C[C@H](C)[C@H](CN(C)Cc1ccc3c(c1)OCO3)OCCCC[C@H](C)O2	-17[16.7 µM]	.	3	-8	-6
COc1cccc(N2CCN(c3nc(-c4ccccc4C)cc(=O)[nH]3)CC2)c1	-336	2	0	70*	11
COc1ccccc1NC(=O)CSc1nnc(CC(=O)Nc2cccc(C(F)(F)F)c2)n1C	-70	-2	.	.	.
O=C(Nc1cccc(F)c1)N[C@H]1CC[C@@H](CCNS(=O)(=O)c2cccc(Cl)c2)O[C@@H]1CO	-10[16.7 µM]	.	0	-22	27
CCCNC(=O)C[C@H]1CC[C@H]2[C@@H](COC[C@@H](O)CN2C(=O)C2CCOCC2)O1	.	.	-2	-3	30
COc1cccc(NC(=O)c2ccc(CN3CCN(c4ccccc4)CC3)cc2)c1	62*	-6	.	.	.
CCOC(=O)N1CCN(C(=O)C[C@H]2C[C@@]3(C(=O)OC)C(=C[C@H](C(C)(C)C)O[C@@H]3C)N(Cc3ccccc3)C2=O)CC1	20	.	2	12	-3
O=C(C[C@@H]1C[C@@H]2c3cc(NS(=O)(=O)c4ccc(F)cc4)ccc3O[C@@H]2[C@@H](CO)O1)NCc1ccc(Oc2ccccc2)cc1	-12[16.7 µM]	.	1	106*	36
C[C@@H]1CCCCO[C@@H](CN(C)S(=O)(=O)c2ccc(F)cc2)[C@@H](C)CN([C@H](C)CO)C(=O)c2cc(NC(=O)Nc3ccc(C(F)(F)F)cc3)ccc2O1	8[16.7 µM]	.	0	32	-12
Cc1ccc(S(=O)(=O)N(C)C[C@H]2Oc3ccc(NC(=O)CCC(F)(F)F)cc3CC(=O)N([C@@H](C)CO)C[C@@H]2C)cc1	.	.	2	-17	4
Nc1nc2ncc(CNc3ccc(C(=O)N[C@@H](CCC(=O)O)C(=O)O)cc3)nc2c(=O)[nH]1	.	0	-4	.	0
Cn1cnc2nc[nH]c2c1=S	0	1	16*	-3	-2
SMILES	HIV Env fusion	FXN GAA850 act	F508del corr	PAX8 reporter	EWS-Fli inh
COc1ccccc1-c1ccc2c(c1)O[C@H](CN(C)S(=O)(=O)c1ccccc1)[C@H](C)CN([C@H](C)CO)S2(=O)=O	56*[16.7 µM]	.	-2	4	2
O=C(Cc1cccnc1)N1CC2(C1)[C@H](c1ccccc1)[C@H](CO)N2C(=O)C1CCCCC1	.	.	-3	.	-5
CCOc1ccc(-c2[nH]ncc2-c2ccc(OC)c(OC)c2)c(O)c1	67*	-3	.	.	.
O=C1C=C(c2ccccc2)C[C@H](c2cccs2)[C@H]1n1nnc([N+](=O)[O-])n1	.	-3	.	76*	.
O=C(CN1C(=O)c2ccccc2S1(=O)=O)c1ccc(Cl)cc1Cl	62*	-15	-1	112*	.
O=C(Nc1ccc(Cl)c(Cl)c1)N[C@H]1CC[C@H](CCn2cc(C3CCCCC3)nn2)O[C@H]1CO	2[16.7 µM]	.	-1	-36	1
O=C(C[C@H]1CC[C@@H]2[C@H](COC[C@@H](O)CN2CC2CCCCC2)O1)NCc1ccc(Cl)cc1	.	.	-2	-7	-9
CC(C)Oc1ccccc1C1CC(=O)Nc2cc3c(cc21)OCCO3 (centres undefined)	-32	2	.	80*	.
O=C(C[C@H]1CC[C@@H](NC(=O)C2CCOCC2)[C@H](CO)O1)Nc1nccs1	-2[16.7 µM]	.	1	-4	4
O=C(O)c1cccc(Nc2ccnc(Nc3cccc(C(=O)O)c3)n2)c1	59*	2	0	24	63*
CCCCN(C)c1c(C)nc2ccc(C(=O)N(CC)CCN(C)C)cn12	63*	0	-5	82*	-13
O=C1c2cccnc2C(=O)N1CO	.	0	.	.	.
CO[C@H]1CN(C)C(=O)c2cc(NC(C)=O)ccc2OC[C@@H](C)N(C(=O)C2CC2)C[C@@H]1C	-6[16.7 µM]	.	0	.	6
O=C(NCCOc1ccccc1)c1cc([N+](=O)[O-])ccc1N1CCOCC1	2	-6	12*	18	58*
C[C@H](CO)N1C[C@H](C)[C@H](CN(C)Cc2ccc(C(F)(F)F)cc2)OCCCC[C@H](C)Oc2ccc(NC(=O)c3ccccc3)cc2C1=O	13[16.7 µM]	.	1	90*	29
